The source of these data is ChEMBL document CHEMBL1157539, “Thousands of chemical starting points for antimalarial lead identification” (Nature, 2010).

Broadly, the Inhibition is the change of the read-out against control, counted positive when it falls.

The assay relates to HepG2. Kind of assay: GSK_TCMDC: Percent inhibition of human HepG2 cell line. Test compounds present at 10uM. The assay is classed as functional.
Compound `COc1ccc(C2C(C(=O)Nc3cc(Cl)c(OC)cc3OC)c3ccccc3C(=O)N2C)cc1` (stereo not given) yielded an Inhibition of 14%.
`CC(NC(=O)c1ccc(O)c(-c2ccc(Cl)c(Cl)c2)c1)C(=O)NC1CCCCC1` (stereo not given): the Inhibition amounted to 0%.
As for `CC(C)(C)SC1SC(SC(C)(C)C)C(OC(=O)c2ccccc2)C(OC(=O)c2ccccc2)C1OC(=O)c1ccccc1` (stereo not given), the figure is 0%; as for `O=C(Nc1ccc(-c2nc3ccccc3[nH]2)cc1)c1ccc(N2CCCC2)c([N+](=O)[O-])c1`, 43%; as for `Cc1cccc2nc(-c3ccc(-c4cccc(CN5CCC(N)C5)c4)s3)[nH]c12.O=C(O)C(F)(F)F` (stereo not given), 16%.
For `CCOC(=O)c1ccc(NC(=O)Nc2ccc(-c3ccc(-c4nc5ccccc5[nH]4)cc3)cc2)cc1` the value was 49%; for `CCCC(C)NC(=O)[C@H](Cc1ccccc1)NC(=O)c1ccc(O)c(-c2ccc(OC)cc2)c1` (stereo not given in full), 12%; for `CCOCn1c(-c2ccccc2)cc2c3c(N)nc(N)nc3ccc21`, 62%.
As for `Cc1ccc(Nc2nccc(NCC(O)c3cccc(F)c3)n2)cc1` (stereo not given), the figure is 24%.
The compound `O=C(CSc1nc2ccccc2c(=O)n1C1CC1)Nc1cc(C(F)(F)F)ccc1Cl` had an Inhibition of 5%.
`c1ccc(C23NC(=Nc4nc5ccccc5[nH]4)NC2(c2ccccc2)NC(=Nc2nc4ccccc4[nH]2)N3)cc1` (stereo not given) had an Inhibition of 2%.
For `NC(=O)c1ccsc1NC(=O)CNC(c1ccccc1)c1ccc(Cl)cc1` (stereo not given) the value was 25%; for `O=C(COc1ccc(C(=O)c2ccccc2)cc1)Nc1nccs1`, 0%; for `Cc1nc2c(-n3cc(Cn4ccnc4)c4ccccc43)ncnc2n1-c1ccc(Cl)cc1Cl`, 16%.
As for `CCN(CC)CCCN(Cc1ccc(-c2ccc(C(F)(F)F)cc2)cc1)C(=O)Cn1c(SCc2cccc(F)c2F)cc(=O)c2ccccc21.O=C(O)C(O)C(O)C(=O)O`, the figure is 45%.
In turn, `COc1cc(F)c2ncc(Cl)c(CCN3CCC(NCc4ccc5c(n4)NC(=O)CO5)CC3)c2c1.Cl` came in with an Inhibition of 20%.
As for `O=C(/C=C/c1ccc(Cl)c(Cl)c1)NC1CCN(CCCNC(=O)c2cccc(Cl)c2)CC1.O=C(O)C(F)(F)F`, the figure is 36%.
As for `O=C(/C=C/c1ccc(Cl)c(Cl)c1)NCCCCCN1CCC(NC(=O)Nc2ccc(F)c(F)c2)CC1`, the Inhibition turned out to be 24%.
`O=C(Nc1ccsc1)Nc1cccc(-c2ccc(-c3nc4cc(C(F)(F)F)ccc4[nH]3)cc2)c1`: the Inhibition was determined as 45%.
For `c1ccc(Oc2ccc(Nc3ccnc(Nc4ccc(CN5CCOCC5)cc4)n3)cc2)cc1` the value was 46%; for `O=C(NCC1CC1)C1CCN(C(c2ccccc2)c2nc3ccccc3s2)CC1` (stereo not given), 0%; for `COc1cc2c(cc1N1CC(C)NC(C)C1)N(C(=O)c1ccc(-c3ccc(-c4ncc[nH]4)cc3C)cc1)CC2` (stereo not given), 7%.
For the compound `O=C(Nc1ccc2c(c1)OCCO2)c1cc(-c2cccnc2)nc2ccc(Cl)cc12`, the Inhibition is on record as 2%.
On to `Fc1ccc2[nH]c(-c3ccc(-c4cccc(CN5CCN(c6ccncc6)CC5)c4)cc3)nc2c1.O=C(O)C(F)(F)F`, for which the Inhibition was 66%.
For `FC(F)(F)c1cnc(Sc2nnc(-c3ccncc3)o2)c(Cl)c1` the value was 10%.
For `O=[N+]([O-])c1cc(/C=N/Nc2nc3nonc3nc2Nc2ccc(F)cc2)c(Cl)cc1Cl` the value was 5%.
`COc1ccc(CN(C)CCCOc2ccc(NC(=O)c3cccc4c(=O)c5cccc(F)c5[nH]c34)cc2)cc1OC` yielded an Inhibition of 6%.
As for `COc1ccc2nccc([C@@H](O)CN3CCC(NCc4ccc5c(c4)oc(=S)n5C)CC3)c2c1.O=C(O)/C=C/C(=O)O`, the figure is 14%; as for `COc1ccccc1C(=O)Nc1cccc(N2CCC(NCc3ccc(-n4cccn4)cc3)CC2)c1`, 9%; as for `Cl.O=c1cc(NCCCCNCc2ccc(Br)c(Br)c2)[nH]c2ccccc12`, 13%.
As for `Cc1cccc2nc(-c3ccc(-c4ccc(CN5CCN(c6cnccn6)CC5)cc4)s3)[nH]c12.O=C(O)C(F)(F)F`, the figure is 11%.
As to `CCc1cccc(OCC2CCCN(c3ccc(C(=O)NC4CC4)cn3)C2)c1` (stereo not given), the Inhibition came to 0%.
As for `Cc1ccc(O)cc1Nc1ccnc2cc(-c3ccncc3)ccc12.Cl`, the figure is 16%; as for `Cc1ccc(O)cc1C[C@@H]1C(=O)CC[C@@]2(C)[C@H]1CC[C@]2(C)O`, 4%; as for `Cc1ccc(NC(=O)Nc2ccc(Br)cc2)cc1OCCN(C)C`, 13%.
In the case of `CCNc1cc(C(=O)N[C@@H](Cc2ccccc2Cl)[C@H](O)CNC(C)CCCC(C)C)cc(N2CCCCS2(=O)=O)c1.Cl` (stereo not given in full), the Inhibition came to 12%.
As for `COc1c(C2=CCN(CCCCNC(=O)c3ccc(-c4ccc(C#N)cc4)cc3)CC2)ccc2c1CCCC2`, the figure is 44%; as for `O=C(O)C(F)(F)F.O=S(=O)(NCCN1CCCC1)c1ccc(-c2ccc(CNCc3ccc(F)cc3)cc2)s1`, 42%.
For `CCCNC[C@@H](O)[C@H](Cc1ccccc1)NC(=O)c1cc(NCC)cc(N2CCCCS2(=O)=O)c1.Cl` the value was 0%; for `CN1CCN(c2ccc(CNc3ccc4ncc(-c5ccc(OC(F)(F)F)cc5)n4n3)cc2)CC1`, 13%.
